Measured values taken from PubChem BioAssay (Tox21).
Inconclusive results are not listed. A call without a number means that no potency is given here. The source made the active and inactive calls. The call rests on the fitted dose curve.

biological target: Vitamin D3 receptor (Homo sapiens) (UniProt P11473); test: qHTS assay to identify small molecule agonists of the vitamin D receptor (VDR) signaling pathway (AID 743222); conditions: HEK293T VDR-UAS-bla, beta-lactamase FRET ratio, 16 h; series mostly up to 63.5 µM
Sequence (P11473 whole entry, looked up): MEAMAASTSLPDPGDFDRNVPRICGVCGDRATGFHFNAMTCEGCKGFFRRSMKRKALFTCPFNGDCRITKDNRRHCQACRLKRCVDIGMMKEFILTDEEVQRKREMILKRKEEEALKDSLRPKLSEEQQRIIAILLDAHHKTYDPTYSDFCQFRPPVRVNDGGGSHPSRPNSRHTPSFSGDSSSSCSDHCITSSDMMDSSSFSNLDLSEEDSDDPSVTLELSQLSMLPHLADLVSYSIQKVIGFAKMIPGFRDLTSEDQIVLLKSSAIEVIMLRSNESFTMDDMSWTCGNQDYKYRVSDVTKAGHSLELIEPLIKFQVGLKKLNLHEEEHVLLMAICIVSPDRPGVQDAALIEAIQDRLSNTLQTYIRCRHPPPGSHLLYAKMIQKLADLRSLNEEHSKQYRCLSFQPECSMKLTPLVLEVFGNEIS
Source text: National Center for Advancing Translational Sciences [NCATS]
NIH Chemical Genomics Center [NCGC]
U.S. Environmental Protection Agency [EPA]
National Institutes of Environmental Health Sciences [NIEHS]
National Toxicology Program [NTP]
U.S. Food and Drug Administration [FDA]
The vitamin D receptor (VDR), a member of nuclear hormone receptor superfamily, plays a critical role in calcium homeostasis and bone metabolism. It is also involved in cell differentiation and growth, and thrombogenicity.
Tox21 Assay Protocol Summary:
VDR-bla cells were dispensed at 2,000 cells/6 uL/well into black wall/clear-bottom 1536-well plates using a Multidrop Combi (Thermo Fisher Scientific, Waltham, MA) dispenser. After the assay plates were incubated at a 37C and 5% CO2 for 4 h, 23 nL of compounds dissolved in DMSO, positive controls or DMSO only was transferred to the assay plate by a Pintool station (Kalypsys, San Diego, CA). The plates were incubated at 37C and 5% CO2 for 16 h. After 1 uL of LiveBLAzerTM B/G FRET substrate was added using a Bioraptr Flying Reagent Dispenser (FRD) workstation (Beckman Coulter, Indianapolis, IN, USA), the plates were incubated at room temperature for 2 h, and fluorescence intensity was measured by an Envision plate reader (PerkinElmer, Shelton, CT).
Potency means the concentration at half of the fitted maximal effect.

| SMILES | Potency |
| --- | --- |
| CCCCCC/C=C\CCCCCCCC(=O)O | inactive |
| Cc1nc2n(c(=O)c1CCN1CCC(c3noc4cc(F)ccc34)CC1)CCCC2 | inactive |
| O=C1c2ccccc2C(=O)N1SC1CCCCC1 | inactive |
| O=S(=O)(O)c1ccc(N=Nc2c(O)ccc3ccccc23)cc1 | inactive |
| C#C[C@]1(OC(C)=O)CC[C@H]2[C@@H]3CCC4=C[C@@H](OC(C)=O)CC[C@@H]4[C@H]3CC[C@@]21C | inactive |
| CC(C)CCCCCOC(=O)CCS | inactive |
| CC/C=C\CCCCCO | inactive |
| C#CC1(O)CC[C@H]2[C@@H]3CCC4=CCCC[C@@H]4[C@H]3CC[C@@]21C (stereo not given in full) | inactive |
| Cc1c(C)c2c(c(C)c1O)CC[C@@](C)(CCC[C@H](C)CCC[C@H](C)CCCC(C)C)O2 | inactive |
| Sc1nc2ccccc2s1 | inactive |
| CC(C)NC[C@@H](O)COc1ccc(CC(N)=O)cc1 | inactive |
| CCCCCc1ccc(Cl)cc1 | inactive |
| O=S(=O)(O)c1ccc(Nc2nc(Nc3ccc(/C=C/c4ccc(Nc5nc(Nc6ccc(S(=O)(=O)O)cc6)nc(N(CCO)CCO)n5)cc4S(=O)(=O)O)c(S(=O)(=O)O)c3)nc(N(CCO)CCO)n2)cc1 | 13.2 µM (active) |
| OC12N=C(c3ccccc3)SC1Cc1cc(Cl)ccc12 (stereo not given) | inactive |
| CCCc1ccc(OCC(=O)N2CCN(C(=O)COc3ccc(CCC)cc3OC)CC2)c(OC)c1 | inactive |
| CCCCCCCCCCCC(=O)OCC(C)OC(=O)CCCCC(=O)O (stereo not given) | inactive |
| CN1CCN(Cc2cc(-c3ccc4[nH]c(=O)oc4c3)co2)[C@@H](c2ccc(F)cc2)C1 | inactive |
| O=[N+]([O-])c1ccc(O)cc1C(F)(F)F | inactive |
| CC(=O)Oc1cc2c(s1)CCN(C(C(=O)C1CC1)c1ccccc1F)C2 (stereo not given) | inactive |
| CCCCOC(=O)CO | inactive |

| SMILES | Potency |
| --- | --- |
| C1CCC(SSC2CCCCC2)CC1 | inactive |
| Cc1c(C)c2c(c(C)c1OC(=O)c1cccnc1)CC[C@@](C)(CCC[C@H](C)CCC[C@H](C)CCCC(C)C)O2 | inactive |
| CN(C)CCN1CCN(c2cccc(Cl)c2)C1=O | inactive |
| CC[C@H](C)COC(=O)/C=C/c1ccc(N=Cc2ccc(OC)cc2)cc1 | inactive |
| CC(C)OC(=O)C(O)(CC(=O)O)CC(=O)O | inactive |
| O=C1NC(=O)[C@@H]2CC=CC[C@H]12 | inactive |
| OC1CCC(C2CCCCC2)CC1 (stereo not given) | inactive |
| C=Cc1ccccc1C=C | inactive |
| OCCN1CCN(CCCN2c3ccccc3Sc3ccc(C(F)(F)F)cc32)CC1 | inactive |
| CC(C)Cn1cnc2c(N)nc3ccccc3c21 | inactive |
| C=CCCC(=O)/C=C/C1C(C)=CCCC1(C)C (stereo not given) | inactive |
| COc1ccc(-c2coc3cc(O)ccc3c2=O)cc1 | inactive |
| CC(C)(C)NSc1nc2ccccc2s1 | inactive |
| COC(=O)Nc1nc2ccc(C(=O)c3ccccc3)cc2[nH]1 | inactive |
| c1ccsc1 | inactive |
| Nc1ccc(C(=O)O)c(O)c1 | inactive |
| CC(=O)c1ccc(C(C)=O)cc1 | inactive |
| Nc1nc(-c2ccccc2)cs1 | inactive |
| CCCCCC(C)OC(=O)COc1ccc(Cl)c2cccnc12 (stereo not given) | inactive |
| CCN(CC)c1ccc2c(-c3ccc(S(=O)(=O)O)cc3S(=O)(=O)[O-])c3ccc(=[N+](CC)CC)cc-3oc2c1 | inactive |
